# Measured values from the supplement of paper PMC10127200.
# Structures can show the parent of a compound that is named as a salt.
# Legend:
# Experiment in all cases: Euclidean distance of Cell Painting phenotypic profile (signed KS, 77 features) to DMSO centroid (dimensionless distance); 5 or 10 uM (library dependent); higher = stronger phenotypic change vs DMSO (phenoactivity)
# Conditions in all cases: 48 h
# [1] = tested on: 786-O
# In short: (§1)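 Phenoactivity is defined as the Euclidean distance from a compound profile to the median vehicle profile. Each profile comprised 77 Harmony features, scored as signed Kolmogorov-Smirnov statistics versus same-plate vehicle wells, then plate-position corrected, correlation-weighted and replicate-averaged at the top dose. Five cancer lines and one healthy fibroblast line were exposed to library compounds for 48 h at 10 or 5 uM (0.1% DMSO final).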
# [2] = tested on: A549
# In short: as §1
# [3] = tested on: DU145
# In short: as §1
# [4] = tested on: FB
# In short: as §1
# [5] = tested on: HEPG2
# In short: as §1
# [6] = tested on: OVCAR4
# In short: as §1
SMILES,Euclidean distance [1],Euclidean distance [2],Euclidean distance [3],Euclidean distance [4],Euclidean distance [5],Euclidean distance [6]
COc1cc(N)c(Cl)cc1C(=O)NC1CCN(CCCOc2ccc(F)cc2)CC1OC (centres undefined) [Cisapride hydrate],0.963,1.16,0.853,1.23,0.401,1.05
N#CSc1cc(SC#N)c(N)nc1N,0.526,2.18,0.906,1.25,1.27,1.14
CC(=O)O[C@H]1Cc2ccccc2N(C(N)=O)c2ccccc21 [Eslicarbazepine Acetate],0.621,0.976,0.966,1.39,1.17,1.64
C[C@](N)(Cc1ccc(O)c(O)c1)C(=O)O [Methyldopa],1.49,0.734,1.09,0.909,0.55,0.729
CCN1C[C@H](C)n2c(c(O)c3c(=O)n(Cc4ccc(F)c(Cl)c4)nc(C(=O)NC)c32)C1=O,1.08,0.61,1.05,0.927,0.645,1
CNC(CC(=O)O)C(=O)O [NMDA (N-Methyl-D-aspartic acid)],0.691,1.26,0.677,0.867,0.901,0.706
CCOc1ccc2nc(S(N)(=O)=O)sc2c1 [Ethoxzolamide],0.892,0.718,1.34,1.35,1.09,0.937
C#C[C@]1(O)CC[C@H]2[C@@H]3CCC4=CC(=O)CC[C@@H]4[C@H]3CC[C@@]21C [Norethindrone],1,0.864,0.791,1.2,0.575,1.29
Cc1nccn1CC1CCc2c(c3ccccc3n2C)C1=O (centres undefined) [Ondansetron Hydrochloride Dihydrate],1.23,0.687,0.998,1.01,1.39,1.43
COC(=O)Nc1nc2cc(C(=O)c3cccs3)ccc2[nH]1 [Nocodazole],2.96,2.51,3.43,2.56,2.58,3.08
Nc1cc(F)ccc1NC(=O)/C=C/c1cnn(C/C=C/c2ccccc2)c1,1.54,1.02,0.877,2.44,1.27,0.895
CSCC[C@H](N)C(=O)O [L-methionine],1.08,0.829,1.25,0.928,0.685,1.71
OCCN1CCN(CCCN2c3ccccc3Sc3ccc(Cl)cc32)CC1 [Perphenazine],1.95,2.47,1.77,2.8,2.4,2.19
CCN(CC)CCCC(C)Nc1nc(C)cc(Nc2ccc3nc(C)cc(N)c3c2)n1 (centres undefined),0.637,0.976,0.753,0.932,2.01,1.16
COc1nc(C)nc(Cl)c1NC1=NCCN1 [Moxonidine],1.15,0.652,1.39,0.879,2.14,1.43
COCCNCc1ccc(-c2cc3nccc(Oc4ccc(NC(=O)C5(C(=O)Nc6ccc(F)cc6)CC5)cc4F)c3s2)nc1 [Sitravatinib (MGCD516)],5.08,4.94,5.04,5.24,4.74,4.64
O=C1Nc2ccc(CN3C(=O)CSC3=O)cc2/C1=C/c1cc(CN2CCOCC2)c[nH]1,1.07,1.06,0.896,1.11,0.385,0.658
CCCCNc1ccc(C(=O)OCCOCCOCCOCCOCCOCCOCCOCCOCCOC)cc1 [Benzonatate],1.17,1.09,0.781,1.36,0.687,1.37
O=C(CCCN1CCN(c2ccccn2)CC1)c1ccc(F)cc1 [Azaperone],0.919,0.568,0.729,0.828,0.758,1.09
CN(C)CCC(c1ccc(Cl)cc1)c1ccccn1 (centres undefined) [Chlorpheniramine Maleate],1.37,0.807,1.01,1.23,1.4,1.15

SMILES,Euclidean distance [1],Euclidean distance [2],Euclidean distance [3],Euclidean distance [4],Euclidean distance [5],Euclidean distance [6]
Cc1nc(C)c(Cl)c(O)c1Cl [Clopidol],0.853,1.1,0.432,1.15,0.83,1.61
COc1cccc2c1C(=O)c1c(O)c3c(c(O)c1C2=O)C[C@@](O)(C(=O)CO)C[C@@H]3O[C@H]1C[C@H](N)[C@H](O[C@@H]2CCCCO2)[C@H](C)O1 [Pirarubicin],3.6,4.43,3.47,4.28,4.37,4.83
CC(=O)OCC1=C(C(=O)O)N2C(=O)[C@@H](NC(=O)CSc3ccncc3)[C@H]2SC1 [Cephapirin Benzathine],1.51,0.954,0.791,1.16,0.75,0.965
COc1cc(N2CCC(N)CC2)ccc1Nc1ncc(Cl)c(-c2c[nH]c3ccccc23)n1,2.97,3.34,2.4,4.05,2.56,2.07
Cc1ccc(/C(=C\CN2CCCC2)c2ccccn2)cc1 [Triprolidine Hydrochloride],0.627,0.986,0.542,1.16,1.31,1.02
COCCCC/C(=N\OCCN)c1ccc(C(F)(F)F)cc1 [Fluvoxamine maleate],1.27,0.895,0.762,1.25,1.1,1.58
C[C@H]1C[C@@H]2[C@H]([C@@H](O)C[C@@]3(C)[C@H]2CC[C@]3(O)C(=O)CO)[C@@]2(C)C=CC(=O)C=C12 [Methylprednisolone],1.37,1.96,1.76,1.79,2.31,2.07
Cc1cnc(C(=O)O)c[n+]1[O-] [Acipimox],1.86,0.99,0.959,0.682,1.59,0.964
CC(C)CC(N)=O [Isovaleramide],1.41,1.09,0.731,0.571,1.21,1.81
CC[C@H](NC(=O)[C@H](C)NC)C(=O)N1C[C@@H](O)C[C@H]1Cc1c(-c2[nH]c3cc(F)ccc3c2C[C@@H]2C[C@H](O)CN2C(=O)[C@H](CC)NC(=O)[C@H](C)NC)[nH]c2cc(F)ccc12 [Birinapant],1.15,1.08,2.69,1.06,2.95,1.97
Nc1cc(C(F)(F)F)c(-c2nc(N3CCOCC3)nc(N3CCOCC3)n2)cn1 [Bimiralisib (PQR309)],2.95,2.83,1.83,4.83,2.44,2.86
Cc1cccc(Nc2ccccc2C(=O)O)c1C [Mefenamic Acid],0.733,0.521,0.8,1.14,0.673,0.64
C[C@H]1[C@H](NC(=O)/C(=N\OC(C)(C)C(=O)O)c2csc(N)n2)C(=O)N1S(=O)(=O)O [Aztreonam],1.13,0.951,1.05,1.15,0.888,1.53
Cc1c(F)cc(C(=O)NC2CC2)cc1-c1ccc(C(=O)NCC(C)(C)C)cn1,1.17,0.619,1.23,0.572,0.761,1.09
CCOC(=O)c1ccc(O)cc1 [Ethylparaben],0.729,0.362,0.901,0.865,0.385,1.31
CS(=O)(=O)c1ccc([C@@H](O)[C@@H](CO)NC(=O)C(Cl)Cl)cc1 [Thiamphenicol],1.41,0.742,0.68,1.08,0.983,1.15
CO/N=C(\C(=O)N[C@@H]1C(=O)N2C(C(=O)[O-])=C(C[N+]3(C)CCCC3)CS[C@H]12)c1csc(N)n1 [Cefepime Dihydrochloride Monohydrate],1.34,0.501,0.945,1.1,0.514,0.878
CC(C)NCC(O)c1ccc(O)c(O)c1 (centres undefined) [Isoproterenol sulfate dihydrate],1.03,0.632,2.58,1.23,0.763,0.894
O=C(Nc1ccc([N+](=O)[O-])cc1Cl)c1cc(Cl)ccc1O [Niclosamide],2.27,2.95,2.1,3.12,0.819,2.45
